The text below walks through data of PubChem BioAssay (NCI).

SMILES strings stand for the structures. About 83,000 compounds went through this panel and 20% of them were active in at least one assay; those are over-represented in the sample as a whole.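 How to read the values: 0–100, growth inhibition (40 = 60% inhibited); 0, no net growth; -100 to 0, cell death (-40 = 40% of starting cells died; -100 = all dead).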 Unmarked numbers belong to inactive results. The source made the active and inactive calls. How the source made its calls: active means growth percent below 10; inactive means the rest.

Among the test systems are NCI-H226 lung; NCI-H322M lung; HOP-62 NSCLC; NCI-H460 lung; HOP-92 NSCLC; NCI-H522 lung; A549/ATCC NSCLC; 786-0 renal; COLO 205 colon; DU-145 prostate.
Holding throughout (assay): NCI-60 one-dose screen, 48 h (100 = growth as untreated, 0 = no growth, -100 = all killed)
Common to all, as to settings: 10 µM unless noted

For the molecule `COc1cc2cc(Oc3ccc(NC(=O)c4cccc(C(F)(F)F)c4)cc3)c(C)nc2cc1OCCN1CCCCC1`, the growth with NCI-H226 lung is 103%; with NCI-H322M lung, 69.2%; with HOP-62 NSCLC it was 98.1%; in the experiment on NCI-H460 lung, -69.4% (active); in the experiment with HOP-92 NSCLC, 43.7%; in the experiment with NCI-H522 lung it was 68.9%. Moreover, the growth in the experiment on A549/ATCC NSCLC is 19.2%; in the experiment on 786-0 renal it was 55.4%; in the experiment on COLO 205 colon, -94.8% (active); in the experiment with DU-145 prostate it was 59.4%.
On to `COC(=O)C(Cc1ccccc1)NS(=O)(=O)/N=C1\NC(=O)NC1=C(Cl)Cl` (stereo not given), for which the growth with NCI-H226 lung was 107%; with NCI-H322M lung, 91.4%; in the experiment with HOP-62 NSCLC, 101%; in the experiment with NCI-H460 lung it was 97.6%; in the experiment on HOP-92 NSCLC it was 49.9%; in the experiment with NCI-H522 lung, 96.2%. The growth in the experiment with A549/ATCC NSCLC is 105%; with 786-0 renal it was 77%; with COLO 205 colon it was 133%; with DU-145 prostate, 105%.
As for `c1ccc2c(NCCCN3CCOCC3)c3oc4ccccc4c3nc2c1`, the growth was -11.3% (active) in the experiment with NCI-H226 lung; -17.5% (active) in the experiment on NCI-H322M lung; -13.4% (active) in the experiment on HOP-62 NSCLC; 0.606% (active) in the experiment with NCI-H460 lung; -22.9% (active) in the experiment on HOP-92 NSCLC; -52.8% (active) in the experiment on NCI-H522 lung. The growth is -62.1% (active) in the experiment with A549/ATCC NSCLC, 6.38% (active) with 786-0 renal, -67.8% (active) with COLO 205 colon and 2.98% (active) in the experiment with DU-145 prostate.
Regarding `O=c1/c(=C\c2ccc(-c3ccccc3)o2)sc2nc(-c3ccccc3)nn12`, the growth with NCI-H226 lung was 109%; in the experiment on NCI-H322M lung, 105%; in the experiment with HOP-62 NSCLC, 92.8%; with NCI-H460 lung, 106%; in the experiment with HOP-92 NSCLC it was 90%; with NCI-H522 lung, 98.3%. In addition, the growth in the experiment with A549/ATCC NSCLC was 103%; in the experiment with 786-0 renal, 99.2%; with COLO 205 colon, 117%; with DU-145 prostate, 107%.
As for `COc1ccc(/C=C2\SC(=Nc3cc(C)on3)NC2=O)cc1`, the growth in the experiment with NCI-H226 lung is 102%; with NCI-H322M lung, 97.7%; in the experiment with HOP-62 NSCLC it was 96%; with NCI-H460 lung, 103%; in the experiment with HOP-92 NSCLC it was 94.4%; with NCI-H522 lung it was 100%. The growth in the experiment on A549/ATCC NSCLC was 102%; with 786-0 renal it was 102%; in the experiment with COLO 205 colon, 103%; in the experiment on DU-145 prostate it was 109%.
Regarding `Nc1cc(-c2c[nH]c3ccc(F)cc23)nc2cc(-c3c[nH]c4ccc(F)cc34)nn12`, the growth is 97.4% with NCI-H226 lung; 94.1% in the experiment on NCI-H322M lung; 101% in the experiment with HOP-62 NSCLC; 32.2% with NCI-H460 lung; 83.5% in the experiment with HOP-92 NSCLC; 90.3% with NCI-H522 lung. Further, the growth with A549/ATCC NSCLC is 79.5%; with 786-0 renal it was 66.3%; with COLO 205 colon, 118%; in the experiment on DU-145 prostate it was 72.7%.
Regarding `COc1ccc(-c2nc3ccc(-c4nnc(SCC(=O)Nc5ccc(C(C)=O)cc5)o4)cc3[nH]2)cc1`, the growth in the experiment on NCI-H226 lung was 100%; in the experiment with NCI-H322M lung it was 110%; in the experiment on HOP-62 NSCLC it was 113%; in the experiment with NCI-H460 lung, 103%; in the experiment with HOP-92 NSCLC it was 114%; in the experiment with NCI-H522 lung, 103%. For the same molecule, the growth in the experiment with A549/ATCC NSCLC is 112%; in the experiment with 786-0 renal it was 105%; in the experiment on COLO 205 colon, 113%; in the experiment with DU-145 prostate it was 110%.
Consider `CC1=C(C)C(=O)C(Nc2ccccc2)=C(Cl)C1=O`, for which the growth with NCI-H226 lung was 96.9%; in the experiment on NCI-H322M lung it was 99.3%; in the experiment with HOP-62 NSCLC, 92.6%; with NCI-H460 lung, 95.7%; in the experiment on HOP-92 NSCLC it was 46%; in the experiment on NCI-H522 lung, 83.5%. The growth in the experiment on A549/ATCC NSCLC was 99.8%; in the experiment on 786-0 renal it was 99.2%; in the experiment with COLO 205 colon, 107%; in the experiment with DU-145 prostate it was 101%.
As to `[Cl][Ru].c1ccc(-c2cc(-c3ccccn3)nc(-c3ccccn3)c2)cc1.c1ccc(-c2ccnc3c2ccc2c(-c4ccccc4)ccnc23)cc1`, the growth was -18% (active) in the experiment with NCI-H226 lung; -6.84% (active) in the experiment with NCI-H322M lung; 25.1% with HOP-62 NSCLC; -63% (active) with NCI-H460 lung; -42.9% (active) in the experiment on HOP-92 NSCLC; -52.8% (active) with NCI-H522 lung. Further, the growth was 14.8% with A549/ATCC NSCLC, 6.1% (active) in the experiment with 786-0 renal, -77.9% (active) in the experiment on COLO 205 colon and 7.67% (active) in the experiment with DU-145 prostate.
`COc1cc(/C=C/C(=O)c2ccc(C(F)(F)F)cc2)ccc1Oc1nc(NCCO)nc(N2CCOCC2)n1`: the growth is 89.2% with NCI-H226 lung; 101% in the experiment with NCI-H322M lung; 90.2% in the experiment on HOP-62 NSCLC; 98.7% in the experiment on NCI-H460 lung; 95% in the experiment with HOP-92 NSCLC; 86.8% with NCI-H522 lung. In addition, the growth is 91.6% in the experiment with A549/ATCC NSCLC, 100% in the experiment on 786-0 renal, 108% in the experiment with COLO 205 colon and 101% in the experiment on DU-145 prostate.
For `COc1cccc(-c2nn(-c3ccccc3)cc2-c2ccnc(N3CCN(C(=O)c4ccccc4)CC3)c2)c1`, the growth in the experiment with NCI-H226 lung was 109%; with NCI-H322M lung, 105%; in the experiment with HOP-62 NSCLC, 113%; in the experiment on NCI-H460 lung, 81.8%; with HOP-92 NSCLC, 71.2%; with NCI-H522 lung, 77.1%. The growth in the experiment with A549/ATCC NSCLC was 71.7%; with 786-0 renal it was 102%; in the experiment with COLO 205 colon it was 97.7%; with DU-145 prostate it was 91.5%.
Regarding `COc1cccc(-c2nn(-c3ccccc3)cc2-c2ccnc(N3CCN(C(=O)Nc4ccc(F)cc4)CC3)c2)c1`, the growth in the experiment with NCI-H226 lung is 66.7%; with NCI-H322M lung, 79.2%; with HOP-62 NSCLC it was 102%; in the experiment on NCI-H460 lung, 69.5%; in the experiment with HOP-92 NSCLC it was 63.1%; in the experiment with NCI-H522 lung, 36.2%. The growth in the experiment on A549/ATCC NSCLC was 55.9%; with 786-0 renal, 68.1%; with COLO 205 colon, 64.7%; with DU-145 prostate, 67.5%.
Consider `CN(C)c1ccc(-c2c(NC(C)(C)C)nc3c(OCCc4ccccc4)cccn23)cc1`, for which the growth was 10.6% in the experiment with NCI-H226 lung; 12.2% with NCI-H322M lung; 25.1% in the experiment with HOP-62 NSCLC; 3.22% (active) in the experiment on NCI-H460 lung; -27.5% (active) in the experiment with HOP-92 NSCLC; 5.7% (active) in the experiment on NCI-H522 lung. Moreover, the growth is 23.2% in the experiment on A549/ATCC NSCLC, 20.8% in the experiment with 786-0 renal, -84.6% (active) with COLO 205 colon and 33.2% in the experiment with DU-145 prostate.
